# Values joined by “and” are separate entries in the source; they are usually repeats but may differ in a detail not shown here. Equal entries are not always repeated. Active and inactive are the calls of the source. Rule as the data show it, unless noted: active = inhibition above about 80%; inactive = the rest.
# Experiments:
# [1] = molecular target: 6-phosphogluconate dehydrogenase, decarboxylating (Homo sapiens) (UniProt P52209); test: inhibition of human phosphogluconate dehydrogenase – biochemical, recombinant enzyme, NADPH absorbance, primary screen (AID 1159550;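 active = at least 20% inhibition of 6-phosphogluconate dehydrogenase activity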); settings: recombinant 6PGD, NADPH absorbance 341 nm; at 10 µM; stronger effect = higher value
# Sequence of 6-phosphogluconate dehydrogenase, decarboxylating (Homo sapiens) (P52209 whole entry, looked up): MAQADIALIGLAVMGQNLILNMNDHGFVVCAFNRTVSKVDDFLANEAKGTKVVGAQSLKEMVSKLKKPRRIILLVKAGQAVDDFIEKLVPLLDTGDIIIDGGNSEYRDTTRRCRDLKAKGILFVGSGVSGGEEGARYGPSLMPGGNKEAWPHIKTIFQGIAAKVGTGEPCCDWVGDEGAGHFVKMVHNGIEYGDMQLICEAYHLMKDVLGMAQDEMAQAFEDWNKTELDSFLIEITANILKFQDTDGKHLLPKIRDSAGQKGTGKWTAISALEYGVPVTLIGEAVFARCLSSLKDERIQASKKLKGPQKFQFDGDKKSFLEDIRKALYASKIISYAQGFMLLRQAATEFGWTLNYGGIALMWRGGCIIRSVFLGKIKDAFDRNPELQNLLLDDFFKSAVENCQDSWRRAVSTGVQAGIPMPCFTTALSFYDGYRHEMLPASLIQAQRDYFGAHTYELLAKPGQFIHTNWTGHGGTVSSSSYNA
# [2] = viability loss with induced miR-34 in A549 – imaging, A549 dox-inducible miR-34, nuclei and caspase counts, primary screen (AID 1347080;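 active = compounds whose cell count with miR-34 switched on is under 0.7 times the count with it off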); settings: A549 miR-34 inducible, Hoechst nuclei count, 48 h
# [3] = galactose survival enhancers in mitochondrial complex I cybrids – cell-based, galactose medium, ATP luminescence, primary screen (AID 1645843;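 active = z-score of at least 1.8 in each of two replicates, scored against plate mean and spread of sample wells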;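 also: positive z means more ATP and so rescue of galactose-driven cybrid death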); settings: complex I mutant cybrid cells, 72 h, stronger effect = higher value
# [4] = growth inhibition, single agent or in combination, cell-based, chromothripsis tumors, cisplatin or BGB combos (AID 1671449); settings: LFS_MB_P medulloblastoma cells;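 also: cells exposed for 96 hours; 0% = vehicle DMSO and 100% = killing by high DMSO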
# [5] = growth inhibition, single agent and combos, cell-based, chromothripsis tumors, cisplatin or BGB combos (AID 1671450); settings: HDN33 neuroblastoma cells, stronger effect = higher value;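 also: cells exposed to compound for four days; 0% = vehicle DMSO and 100% = cell killing by high DMSO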
# [6] = growth inhibition, single agents and combos, ICB984, cell-based, cisplatin or BGB combos, synergistic combos for chromothripsis tumors (AID 1671451; call rule not given here;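 also: cells exposed for 96 hours before readout; 0% = vehicle DMSO and 100% = killing by high DMSO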); settings: ICB984 medulloblastoma cells, drug combinations, stronger effect = higher value
# [7] = growth inhibition, single agents and combos, LFS_MB_1R, cell-based, cisplatin or BGB combos, synergistic combos for chromothripsis tumors (AID 1671452); settings: LFS_MB_1R medulloblastoma cells, stronger effect = higher value;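 also: cells exposed for 96 hours before readout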
# [8] = growth inhibition, single agents and combos, HTB85, cell-based, BGB or cisplatin IC20 combos, synergistic combos for chromothripsis tumors (AID 1671453); settings: HTB85 osteosarcoma cells, drug combinations, stronger effect = higher value;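 also: cells exposed for 96 hours before readout; 0% = vehicle DMSO and 100% = high DMSO killing control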
# [9] = growth inhibition, single agents and combos, CRL2098, cell-based, BGB or cisplatin IC20 combos, synergistic combos for chromothripsis tumors (AID 1671454); settings: CRL2098 osteosarcoma cells, drug combinations, stronger effect = higher value;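 also: cells exposed for 96 h before readout; 0% = vehicle DMSO and 100% = killing by high DMSO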
# [10] = growth inhibition, single agents and combos, HD-MB03, cell-based, BGB or cisplatin IC20 combos, synergistic combos for chromothripsis tumors (AID 1671455; in the data active = inhibition above about 83%;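 also: 0% = vehicle DMSO and 100% = high DMSO as cytotoxic control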); settings: HD-MB03 medulloblastoma cells, stronger effect = higher value
# [11] = growth inhibition, single agents and combos, UWB1.289, cell-based, BGB or cisplatin combos, synergistic combos for chromothripsis tumors (AID 1671456); settings: UWB1.289 ovarian carcinoma cells, stronger effect = higher value;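 also: cells exposed to compound for four days; 0% = vehicle DMSO and 100% = killing by high DMSO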
# [12] = growth inhibition, single agents and combos, LFS_MB_2R, cell-based, cisplatin combos, synergistic combos for chromothripsis tumors (AID 1671457); settings: LFS_MB_2R medulloblastoma cells, stronger effect = higher value;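 also: cells exposed to compound for four days before readout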
# [13] = growth inhibition, MDA-MB-436, cell-based, BGB or cisplatin combos, synergistic combos for chromothripsis tumors (AID 1671458; call rule not given here;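 also: cells exposed for 96 hours; 0% = vehicle DMSO and 100% = killing by high DMSO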); settings: MDA-MB-436 breast carcinoma growth inhibition, drug combinations, stronger effect = higher value
# [14] = UWB1.289_BRCA1 ovarian cancer growth, cell-based, BGB or cisplatin combinations (AID 1671459); settings: UWB1.289 BRCA1 ovarian carcinoma, drug combinations, stronger effect = higher value
# [15] = drug combination toxicity in non-malignant astrocytes – cell-based, BGB or cisplatin IC20 combos, cytotoxicity control for chromothriptic childhood tumor combination screen (AID 1671460); settings: Human astrocytes, viability inhibition, drug combinations, at 0.5 µM, stronger effect = higher value;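 also: cells exposed to compounds for 96 hours before viability readout; 0% = vehicle and 100% = killing control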
# [16] = BT084 cell growth, single and combined drugs, ICGC_MB145, cisplatin and BGB IC40 combos (AID 1671461); settings: BT084 medulloblastoma cells, drug combinations, stronger effect = higher value;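 also: cells exposed to drugs for 96 hours; 0% = vehicle DMSO and 100% = high DMSO full killing control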
# [17] = RCMB18 cell growth, single agent and combined, cisplatin and BGB IC40 combos (AID 1671462); settings: RCMB18 medulloblastoma cells, stronger effect = higher value;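 also: cells exposed to compound for four days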
# [18] = CRL1545 cell growth, single agent and combined, cisplatin and BGB IC20 combos (AID 1671464); settings: CRL1545 osteosarcoma cells, stronger effect = higher value;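 also: cells exposed to compound for 96 hours before readout; 0% = vehicle DMSO and 100% = high DMSO killing control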
# [19] = measured here: combination with BGB IC40, at 0.05 µM
# [20] = measured here: with BGB IC20 combination, at 0.5 µM
# [21] = measured here: with cisplatin IC20 combination, at 0.5 µM
# [22] = measured here: combination with cisplatin, at 0.5 µM
# [23] = measured here: combination with cisplatin, at 5 µM
structure (smiles),measurement,setting,value
COc1cc(C2c3cc4c(cc3C(OC3OC5COC(C)OC5C(O)C3O)C3COC(=O)C23)OCO4)cc(OC)c1O (centres undefined),inhibition,[1],-3.12% (inactive)
same,fold change,"[2]; stronger effect = lower value, cell number ratio, induced over uninduced",0.803 (inactive)
same,fold change,[2]; measured here: relative caspase fold change +Dox/-Dox,1.95
same,cell count,"[2]; measured here: total cells with miR-34 induction, stronger effect = lower value",3290
same,cell count,[2]; measured here: total cells without miR-34 induction,4090
same,z-score,[3],-1.39 (inactive)
same,inhibition,"[4]; at 0.5 µM, stronger effect = higher value",-32.6% (inactive) and -17.8% (inactive)
same,inhibition,"[4]; measured here: combination with BGB IC20, at 0.005 µM",-28.8% and 2.01%
same,inhibition,"[4]; measured here: combination with BGB IC40, at 0.005 µM",-24.3% and 13.4%
same,inhibition,[4]; [19],-29.9% and -0.69%
same,inhibition,"[4]; measured here: combination with cisplatin, at 0.5 µM, stronger effect = higher value",-45.5% and -45.4%
same,inhibition,"[4]; measured here: combination with cisplatin, at 5 µM, stronger effect = higher value",-34.4% and -6.98%
same,inhibition,"[5]; BGB combo, at 5 µM",47.6% and 64.8%
same,inhibition,[5]; at 0.5 µM,15.7% (inactive) and 26.2% (inactive)
same,inhibition,"[5]; cisplatin combo, at 5 µM",44.6% and 49%
same,inhibition,[5]; [20],15.9% and 28.5%
same,inhibition,[5]; [21],-1.85% and 5.29%
same,inhibition,"[5]; single agent, at 5 µM",68.9% and 70.5%
same,inhibition,"[6]; BGB IC20 combo, at 0.005 µM",-20.6% and 5.1%
same,inhibition,"[6]; BGB IC40 combo, at 0.005 µM",-32.2% and -0.661%
same,inhibition,"[6]; BGB IC40 combo, at 0.05 µM",-74.4% and -28.1%
same,inhibition,[6]; at 0.5 µM,-29.8% (inactive) and -8.32% (inactive)
same,inhibition,"[6]; cisplatin combo, at 0.05 µM",-80.7% and -31.6%
same,inhibition,"[6]; cisplatin combo, at 0.5 µM",-45.1% and -7.65%
same,inhibition,"[6]; cisplatin combo, at 5 µM",-73.3% and -20.4%
same,inhibition,"[6]; measured here: 5 uM single agent, at 5 µM",-13% and -19.7%
same,inhibition,[7]; at 0.5 µM,-24.1% (inactive) and -15.7% (inactive)
same,inhibition,[7]; [19],-34.7% and -15.9%
same,inhibition,[7]; [22],-23.9% and -48.9%
same,inhibition,[7]; [23],-59.7% and -24.4%
same,inhibition,[8]; at 0.5 µM,3.37% (inactive) and 12.3% (inactive)
same,inhibition,"[8]; measured here: with BGB IC20, at 0.5 µM",-1.07% and 17.8%
same,inhibition,"[8]; measured here: with BGB IC20, at 5 µM",84.3% and 86%
same,inhibition,"[8]; measured here: with cisplatin IC20, at 0.5 µM",-5.76% and 1.07%
same,inhibition,"[8]; measured here: with cisplatin IC20, at 5 µM",76.7% and 87%
same,inhibition,"[8]; single agent, at 5 µM",84.8% and 89.6%
same,inhibition,[9]; at 0.5 µM,-81.8% (inactive) and -42.5% (inactive)
same,inhibition,"[9]; measured here: combination with BGB at IC20, at 0.5 µM",-58% and -65.7%
same,inhibition,"[9]; measured here: combination with cisplatin at IC20, at 0.5 µM",-127% and -42.7%
same,inhibition,[10]; at 0.5 µM,58.9% (inactive) and 63.9% (inactive)
same,inhibition,"[10]; measured here: combo with BGB at IC20, at 0.5 µM",56.6% and 69.3%
same,inhibition,"[10]; measured here: combo with cisplatin at IC20, at 0.5 µM",64.2% and 61.2%
same,inhibition,[11]; at 0.5 µM,-3.51% (inactive) and 0.59% (inactive)
same,inhibition,"[11]; measured here: inhibition with BGB combination, at 0.05 µM",2.23% and -16.8%
same,inhibition,"[11]; measured here: inhibition with cisplatin combination, at 0.05 µM",-32.6% and -11.7%
same,inhibition,[12]; at 0.5 µM,-20.7% (inactive) and -2.13% (inactive)
same,inhibition,[12]; [22],-26.1% and 1.95%
same,inhibition,[12]; [23],-15.5% and -45.8%
same,inhibition,[13]; at 0.5 µM,19.1% (inactive) and 27.8% (inactive)
same,inhibition,"[13]; measured here: BGB combination, at 0.5 µM",8.19% and 23.7%
same,inhibition,"[13]; measured here: BGB combination, at 5 µM",34% and 51.6%
same,inhibition,"[13]; measured here: cisplatin combination, at 0.5 µM",17.4% and 18.9%
same,inhibition,"[13]; measured here: cisplatin combination, at 5 µM",53.5% and 66.5%
same,inhibition,"[14]; BGB combination, concentration series, at 5 µM",13% and 11.6%
same,inhibition,[14]; at 0.5 µM,-8.08% (inactive) and 2.75% (inactive)
same,inhibition,"[14]; cisplatin combination, concentration series, at 5 µM",-5.18% and 30.7%
same,inhibition,[15],37.7% (inactive) and 21.4% (inactive)
same,inhibition,[15]; measured here: combo with BGB IC20,41.3% and 27.7%
same,inhibition,[15]; measured here: combo with cisplatin IC20,11.1% and -19.1%
same,inhibition,[16]; at 0.5 µM,-29.6% (inactive) and -14.9% (inactive)
same,inhibition,"[16]; cisplatin combination, at 0.5 µM",-28.5% and -4.54%
same,inhibition,"[16]; cisplatin combination, at 5 µM",10.8% and 15.8%
same,inhibition,"[16]; measured here: BGB IC40 combination 0.05 uM, at 0.05 µM",35.1% and 9.21%
same,inhibition,"[16]; single agent, at 5 µM",-17.9% and 3.25%
same,inhibition,[17]; at 0.5 µM,-14.2% (inactive) and -26.4% (inactive)
same,inhibition,"[17]; cisplatin combo, at 5 µM",-20.2% and -20.5%
same,inhibition,"[17]; measured here: BGB IC40 combination, at 0.05 µM",-25.5% and -24.7%
same,inhibition,[17]; [22],-16.3% and -39.4%
same,inhibition,"[17]; single agent, at 5 µM",-18.8% and -0.235%
same,inhibition,[18]; at 0.5 µM,27.6% (inactive) and 42.6% (inactive)
same,inhibition,[18]; [20],19.9% and 59.6%
same,inhibition,[18]; [21],30.4% and 32.6%
same,inhibition,"[18]; single agent, at 0.05 µM",-27% and -16.2%
same,inhibition,"[18]; single agent, at 5 µM",72.5% and 78.1%

# From PubChem BioAssay
